Reference: PubChem BioAssay (Tox21)
Several values for one entry are separate records, joined by “and”; a condition that tells them apart may be missing. Identical values can stand only once. Inconclusive results are not listed. Activity calls are given as the source filed them. Unless noted, calls follow the shape of the dose curve; as a rule, active = well fitted curve in the direction sought with a large enough effect in the repeat runs; inconclusive = weak or mixed curves; inactive = no such curve, though single readings can be large; an effect the other way counts as inactive or inconclusive.

Experiments:
[1] = A CellTox Green Cytotoxicity Assay to monitor cytotoxicity in HEK293 cells - 32 hour (AID 1224881); also: nearly all actives have a fitted effect of over 40% in size; also: potency is read from the fitted curve at half-maximal effect
Summary of the method: (§1)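 Each value comes from one timepoint of a single continuous run in which HEK293 cells with CellTox Green were exposed to compound for up to 40 h at 37 C, dye fluorescence rising with cell death.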

[2] = A CellTox Green Cytotoxicity Assay to monitor cytotoxicity in HepG2 cells - 0 hour (AID 1224882); also: nearly all actives have a fitted effect of over 35% in size; also: potency is read from the fitted curve at half-maximal effect
Summary of the method: (§2)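 Continuous culture of HepG2 cells with a membrane-impermeant DNA dye; rising fluorescence marks dead cells. Compound exposure lasted up to 40 h at 37 C, with reads every 8 h from 0 h.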

[3] = A CellTox Green Cytotoxicity Assay to monitor cytotoxicity in HepG2 cells - 32 hour (AID 1224883); also: nearly all actives have a fitted effect of over 50% in size; also: potency is read from the fitted curve at half-maximal effect
Summary of the method: as §2

[4] = A CellTox Green Cytotoxicity Assay to monitor cytotoxicity in HEK293 cells - 8 hour (AID 1224884); also: nearly all actives have a fitted effect of over 35% in size; also: potency is read from the fitted curve at half-maximal effect
Summary of the method: as §1

[5] = qHTS RealTime-Glo MT Cell Viability Assay in HepG2 cells - 16 hour (AID 1224885); also: nearly all actives have a fitted effect of over 50% in size; also: potency is read from the fitted curve at half-maximal effect; as to activity change, negative = cytotoxic: % is scaled to controls: 0 for no effect and ±100 for the full control effect
Summary of the method: (§3)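 Luminescence read-out: viable HepG2 cells reduce a prosubstrate to a NanoLuc substrate, giving a signal proportional to live cell number. Reads taken at 0, 8, 16, 24, 32 and 40 h of compound exposure at 37 C.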

[6] = qHTS RealTime-Glo MT Cell Viability Assay in HEK293 cells - 24 hour (AID 1224886); also: nearly all actives have a fitted effect of over 50% in size; also: potency is read from the fitted curve at half-maximal effect; as to activity change, negative = cytotoxicity: top concentration of the series differs between compounds; % is scaled to controls: 0 for no effect and ±100 for the full control effect
Summary of the method: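 Nonlytic real-time viability readout: viable cells convert prosubstrate to NanoLuc substrate, giving luminescence proportional to live cell number. HEK293, 600 cells/well, compound added after 5 h, continuous culture at 37 C.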

[7] = qHTS RealTime-Glo MT Cell Viability Assay in HEK293 cells - 8 hour (AID 1224887); also: nearly all actives have a fitted effect of over 50% in size; also: potency is read from the fitted curve at half-maximal effect; as to activity change, negative = cytotoxicity: top concentration of the series differs between compounds; % is scaled to controls: 0 for no effect and ±100 for the full control effect
Summary of the method: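 qHTS format; HEK293 cells with NanoLuc/prosubstrate reagent, 37 C/5% CO2 for 5 h pre-dosing; compounds 23 nL in DMSO; luminescence at each time point reflects viable cells.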

[8] = A CellTox Green Cytotoxicity Assay to monitor cytotoxicity in HEK293 cells - 16 hour (AID 1224888); also: nearly all actives have a fitted effect of over 35% in size; also: potency is read from the fitted curve at half-maximal effect
Summary of the method: as §1

[9] = qHTS RealTime-Glo MT Cell Viability Assay in HepG2 cells - 0 hour (AID 1224889)
Summary of the method: as §3

[10] = A CellTox Green Cytotoxicity Assay to monitor cytotoxicity in HepG2 cells - 8 hour (AID 1224890); also: nearly all actives have a fitted effect of over 45% in size; also: potency is read from the fitted curve at half-maximal effect
Summary of the method: as §2

[11] = qHTS assay to identify small molecule antagonists of the androgen receptor (AR) signaling pathway using the MDA cell line in the presence of 0.5 nM R1881 - cell viability counter screen (AID 1259242); also: % is scaled to controls: 0 for no effect and ±100 for the full control effect; nearly all actives have a fitted effect of over 45% in size
Summary of the method: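 Fluorescence from CellTiter-Fluor, which reports protease activity of live cells, was read 30 min after reagent addition to MDA-kb2 cells that had been incubated 16 hr with compound and 0.5 nM R1881.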

[12] = target: Androgen receptor (Homo sapiens) (UniProt P10275); experiment: qHTS assay to identify small molecule antagonists of the androgen receptor (AR) signaling pathway using the MDA cell line in the presence of 0.5 nM R1881 (AID 1259243)
Summary of the method: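 Inhibition of R1881 (0.5 nM final) induced reporter signal was measured in human MDA-kb2 cells; note the MMTV promoter also responds to GR. Exposure lasted 16 hr at 37C.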

[13] = target: Estrogen receptor (Homo sapiens) (UniProt P03372); experiment: qHTS assay to identify small molecule antagonists of the estrogen receptor alpha (ER-alpha) signaling pathway using the BG1 cell line in the presence of 0.1 nM 17-beta-estradiol (AID 1259244)
Summary of the method: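 Quantitative high-throughput screen in VM7Luc4E2 cells: compound plus 0.1 nM E2 (final), 22 h, 37C, 5% CO2; ONE-Glo added, 30 min room temperature, luminescence measured.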

[14] = qHTS assay to identify small molecule phospholipidosis (PLD) inducers (AID 1259344; active = well fitted curve in the direction sought with a large enough effect; an effect the other way counts as inactive or inconclusive; also: % is scaled to controls: 0 for no effect and ±100 for the full control effect)
Summary of the method: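 Fluorescent phospholipid staining (LipidTOX Red) measured by automated microscopy in fixed HepG2 cells after 24 h treatment; nuclei counterstained with Hoechst 33342; amiodarone as reference inducer.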

[15] = qHTS assay to identify small molecule HDAC inhibitors - cell viability counter screen (AID 1259365)
Summary of the method: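 Viability readout: CellTiter-Glo luminescence. Wild-type HCT-116 cells, 2hr compound treatment following overnight attachment at 37 C.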

[16] = qHTS assay to identify small molecule agonists of the sonic hedgehog signaling (Shh) pathway - cell viability counter screen (AID 1259366); also: nearly all actives have a fitted effect of over 50% in size; also: potency is read from the fitted curve at half-maximal effect
Summary of the method: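 Viability measured fluorometrically (CellTiter-Fluor, 1hr, 37C) in 3T3 Gli1-Luc reporter cells after 23hr compound exposure within a 24hr incubation at 37C/5% CO2.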

[17] = qHTS assay to identify small molecule antagonists of the sonic hedgehog signaling (Shh) pathway - cell viability counter screen (AID 1259367); also: nearly all actives have a fitted effect of over 55% in size; also: potency is read from the fitted curve at half-maximal effect
Summary of the method: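 Using CellTiter-Fluor, viability of Gli1-Luc reporter 3T3 cells is read by fluorescence in the wells used for the Shh luciferase assay. Treatment lasts 23 hr with conditioned medium, then reagent 1 hr at 37C.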

[18] = qHTS assay to identify small molecule agonists of the sonic hedgehog signaling (Shh) pathway (AID 1259368; calls by dose curve; also: nearly all actives have a fitted effect of over 15% in size; also: potency is read from the fitted curve at half-maximal effect)
Summary of the method: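 Luminescent signal was taken as a measure of Gli1-controlled luciferase expression in stably transfected NIH/3T3-derived cells that had been treated for 24 hr with compounds delivered in DMSO.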

[19] = qHTS assay to identify small molecule antagonists of the estrogen receptor alpha (ER-alpha) signaling pathway using the BG1 cell line in the presence of 0.1 nM 17-beta-estradiol - cell viability counter screen (AID 1259241); also: % is scaled to controls: 0 for no effect and ±100 for the full control effect; nearly all actives have a fitted effect of over 40% in size
Summary of the method: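 The cell line endogenously expresses full-length ER-alpha and carries four EREs driving luciferase. Cells are cultured 5 days hormone-free, treated 22 hr with compounds and 0.1 nM estradiol, then viability is read by fluorescence.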

[20] = qHTS assay to identify small molecule HDAC inhibitors (AID 1259364); also: nearly all actives have a fitted effect of over 45% in size; also: potency is read from the fitted curve at half-maximal effect
Summary of the method: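 Endogenous HDAC class I/II activity was measured in wild-type HCT-116 cells by HDAC-Glo luminescence after 2 h compound treatment.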

Sequence of Estrogen receptor (Homo sapiens) (P03372 whole entry, looked up): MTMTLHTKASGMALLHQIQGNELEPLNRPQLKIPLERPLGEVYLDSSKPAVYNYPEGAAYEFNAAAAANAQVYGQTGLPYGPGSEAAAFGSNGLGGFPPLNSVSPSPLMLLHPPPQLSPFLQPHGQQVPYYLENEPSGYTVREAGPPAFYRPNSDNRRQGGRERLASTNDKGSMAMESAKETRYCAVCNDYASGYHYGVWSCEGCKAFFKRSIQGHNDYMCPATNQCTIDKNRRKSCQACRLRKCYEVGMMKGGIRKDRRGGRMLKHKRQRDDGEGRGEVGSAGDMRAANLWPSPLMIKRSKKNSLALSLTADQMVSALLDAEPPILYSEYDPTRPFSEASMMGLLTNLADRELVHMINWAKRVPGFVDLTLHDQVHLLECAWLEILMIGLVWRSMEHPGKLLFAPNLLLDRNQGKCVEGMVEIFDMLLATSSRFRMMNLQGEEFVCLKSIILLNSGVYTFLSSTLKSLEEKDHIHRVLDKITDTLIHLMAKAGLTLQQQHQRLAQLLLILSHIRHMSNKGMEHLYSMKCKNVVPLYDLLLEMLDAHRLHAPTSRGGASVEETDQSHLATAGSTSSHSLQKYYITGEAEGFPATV
Sequence of Androgen receptor (Homo sapiens) (P10275 whole entry, looked up): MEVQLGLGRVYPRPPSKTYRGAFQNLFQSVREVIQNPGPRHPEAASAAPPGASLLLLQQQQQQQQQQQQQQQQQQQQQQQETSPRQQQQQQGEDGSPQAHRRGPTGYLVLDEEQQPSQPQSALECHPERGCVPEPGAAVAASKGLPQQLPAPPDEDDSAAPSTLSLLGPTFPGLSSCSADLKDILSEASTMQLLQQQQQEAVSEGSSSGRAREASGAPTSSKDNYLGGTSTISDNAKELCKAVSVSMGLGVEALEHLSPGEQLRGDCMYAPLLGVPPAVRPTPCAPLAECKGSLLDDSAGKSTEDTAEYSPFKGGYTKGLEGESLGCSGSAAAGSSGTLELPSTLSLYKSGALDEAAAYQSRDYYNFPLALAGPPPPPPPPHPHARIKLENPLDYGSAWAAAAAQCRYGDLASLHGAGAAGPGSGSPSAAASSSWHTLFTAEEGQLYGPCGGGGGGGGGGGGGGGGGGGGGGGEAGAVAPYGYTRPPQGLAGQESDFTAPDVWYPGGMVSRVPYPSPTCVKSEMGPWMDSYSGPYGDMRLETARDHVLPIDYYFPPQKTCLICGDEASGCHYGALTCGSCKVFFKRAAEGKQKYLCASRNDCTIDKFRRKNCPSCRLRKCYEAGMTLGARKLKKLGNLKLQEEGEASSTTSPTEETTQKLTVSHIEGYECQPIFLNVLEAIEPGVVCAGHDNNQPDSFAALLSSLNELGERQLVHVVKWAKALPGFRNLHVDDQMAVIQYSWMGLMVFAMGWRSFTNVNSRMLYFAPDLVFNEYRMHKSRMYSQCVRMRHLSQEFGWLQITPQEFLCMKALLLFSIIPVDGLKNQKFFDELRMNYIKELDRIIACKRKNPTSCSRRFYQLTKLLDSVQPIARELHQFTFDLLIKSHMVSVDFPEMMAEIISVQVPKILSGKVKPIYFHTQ

Cc1cc(C)c(/C=C2\C(=O)Nc3ccccc32)[nH]1
active: Potency [1] 10.7 µM | Potency [2] 10.7 µM | Potency [3] 19 µM | Potency [4] 16.9 µM | Potency [8] 10.7 µM | Potency [10] 19 µM | Potency [12] 13.3 µM
inactive: Potency [5] | Potency [6] | Potency [7] | Potency [9] | Potency [11] | Potency [13] | Potency [14] | Potency [15] | Potency [16] | Potency [17] | Potency [18]

O=[N+]([O-])c1ccc(F)c(Cl)c1
inactive: Potency [1] | Potency [2] | Potency [3] | Potency [4] | Potency [5] | Potency [6] | Potency [7] | Potency [8] | Potency [9] | Potency [10] | Potency [19] | Potency [11] | Potency [20] | Potency [15] | Potency [16] | Potency [17] | Potency [18]

O=C(O)O
inactive: cytotoxicity increase [1] -1.24% [at 6.97 µM] | cytotoxicity [2] 0.722% [at 6.97 µM] | cytotoxicity increase [3] -9.49% [at 6.97 µM] | cytotoxicity increase [4] -0.487% [at 6.97 µM] | activity change, negative = cytotoxic [5] -0.68% [at 6.97 µM] | activity change, negative = cytotoxicity [6] -0.471% [at 6.97 µM] | activity change, negative = cytotoxicity [7] 1.73% [at 6.97 µM] | activity change [8] 1.05% [at 6.97 µM, stronger effect = higher value] | activity change, negative = cytotoxicity [9] -3.52% [at 6.97 µM] | cytotoxicity increase [10] 4.8% [at 6.97 µM] | viability change, negative = cytotoxic [11] 0.635% [at 8.39 µM] | activity change, negative = inhibition [13] -65% [at 8.39 µM] | activity change, negative = inhibition [20] 2.76% [at 8.39 µM] | viability change, negative = cytotoxic [16] 1.19% [at 8.39 µM] | viability change, negative = cytotoxic [17] -2.57% [at 8.39 µM] | activity change [18] 0.72% [at 8.39 µM, stronger effect = higher value]

C#CC1(O)CC[C@H]2[C@@H]3CCC4=CCCC[C@@H]4[C@H]3CC[C@@]21C (stereo not given in full)
active: Potency [1] 24.5 µM and 21.3 µM | Potency [3] 34.7 µM and 19 µM | Potency [4] 17.4 µM and 23.9 µM | Potency [5] 23.9 µM | Potency [6] 17.4 µM and 16.9 µM | Potency [7] 21.3 µM | Potency [8] 24.5 µM and 21.3 µM | Potency [10] 24.5 µM and 21.3 µM | Potency [16] 26.6 µM
inactive: Potency [2] | Potency [9] | Potency [19] | Potency [13] | Potency [14] | Potency [20] | Potency [18]

COC(=O)c1ccccc1OC
inactive: Potency [1] | Potency [2] | Potency [3] | Potency [4] | Potency [5] | Potency [6] | Potency [9] | Potency [10] | Potency [19] | Potency [11] | Potency [13] | Potency [20] | Potency [15] | Potency [16] | Potency [17]

O=C(/C=C/c1ccc(O)c(O)c1)O[C@@H](C(=O)O)[C@@H](OC(=O)/C=C/c1ccc(O)c(O)c1)C(=O)O
inactive: Potency [1] | Potency [2] | Potency [3] | Potency [4] | Potency [5] | Potency [6] | Potency [7] | Potency [8] | Potency [9] | Potency [10] | Potency [19] | Potency [11] | Potency [20] | Potency [15] | Potency [18]

Nc1nc(N)nc(-c2cc(Cl)ccc2Cl)n1
inactive: Potency [1] | Potency [2] | Potency [3] | Potency [4] | Potency [5] | Potency [6] | Potency [7] | Potency [8] | Potency [9] | Potency [10] | Potency [19] | Potency [11] | Potency [14] | Potency [20] | Potency [15] | Potency [16] | Potency [17] | Potency [18]

C1CCC(SSC2CCCCC2)CC1
inactive: Potency [1] | Potency [2] | Potency [3] | Potency [4] | Potency [5] | Potency [6] | Potency [7] | Potency [8] | Potency [10] | Potency [19] | Potency [11] | Potency [13] | Potency [20] | Potency [16] | Potency [18]

C=Cc1cccc(C)c1
inactive: Potency [1] | Potency [2] | Potency [3] | Potency [4] | Potency [5] | Potency [6] | Potency [7] | Potency [8] | Potency [10] | Potency [19] | Potency [11] | Potency [13] | Potency [20] | Potency [15] | Potency [16] | Potency [18]

CCN(CCN)c1cccc(C)c1
inactive: Potency [1] | Potency [2] | Potency [3] | Potency [4] | Potency [5] | Potency [6] | Potency [7] | Potency [8] | Potency [10] | Potency [19] | Potency [11] | Potency [13] | Potency [20] | Potency [15] | Potency [16] | Potency [17] | Potency [18]

CCCC[P+](C)(CCCC)CCCC
active: Potency [18] 19.6 µM
inactive: Potency [1] | Potency [2] | Potency [3] | Potency [4] | Potency [5] | Potency [7] | Potency [8] | Potency [9] | Potency [10] | Potency [19] | Potency [11] | Potency [13] | Potency [20] | Potency [15] | Potency [16]

CN(C)C(=O)COC(=O)Cc1ccc(OC(=O)c2ccc(N=C(N)N)cc2)cc1
active: Potency [20] 37.6 nM
inactive: Potency [1] | Potency [2] | Potency [3] | Potency [4] | Potency [5] | Potency [6] | Potency [7] | Potency [8] | Potency [9] | Potency [10] | Potency [19] | Potency [11] | Potency [14] | Potency [15] | Potency [16] | Potency [17] | Potency [18]

CCc1oc2ccccc2c1C(=O)c1cc(I)c(O)c(I)c1
inactive: Potency [1] | Potency [2] | Potency [3] | Potency [4] | Potency [5] | Potency [6] | Potency [7] | Potency [8] | Potency [9] | Potency [10] | Potency [19] | Potency [11] | Potency [14] | Potency [20] | Potency [15] | Potency [16] | Potency [18]

O=C(O)c1cc(N=Nc2ccc([N+](=O)[O-])cc2)ccc1O
active: Potency [20] 848 nM | Potency [16] 26.8 µM | Potency [17] 30.1 µM
inactive: Potency [1] | Potency [2] | Potency [3] | Potency [4] | Potency [5] | Potency [6] | Potency [7] | Potency [8] | Potency [9] | Potency [10] | Potency [13] | Potency [15] | Potency [18]

CC(C)(C)CC(C)(C)c1ccc(Nc2ccc(C(C)(C)CC(C)(C)C)cc2)cc1
inactive: cytotoxicity increase [1] 0.962% [at 6.97 µM] | cytotoxicity [2] 0.162% [at 6.97 µM] | cytotoxicity increase [3] 0.939% [at 6.97 µM] | cytotoxicity increase [4] 0.178% [at 6.97 µM] | activity change, negative = cytotoxic [5] 0.171% [at 6.97 µM] | activity change, negative = cytotoxicity [6] 3.98% [at 6.97 µM] | activity change, negative = cytotoxicity [7] -20.4% [at 6.97 µM] | activity change [8] 5.08% [at 6.97 µM, stronger effect = higher value] | cytotoxicity increase [10] 1.07% [at 6.97 µM] | activity change, negative = cytotoxicity [19] 4% [at 8.39 µM] | viability change, negative = cytotoxic [11] 0.0791% [at 8.39 µM] | activity change, negative = inhibition [13] -17.9% [at 8.39 µM] | activity change, negative = inhibition [20] -1.65% [at 8.39 µM] | viability change, negative = cytotoxic [16] 3.57% [at 8.39 µM] | activity change [18] -0.648% [at 8.39 µM, stronger effect = higher value]
